# According to PubChem BioAssay (Tox21):
# Values joined by “and” are separate entries in the source; they are usually repeats but may differ in a detail not shown here. Equal values may be shown once. Results filed as inconclusive are left out. Entries that show only a call come without a potency. The source holds several records for some structures; these can differ, active in one and inactive in another. Active and inactive are the calls of the source. Unless noted, calls come from the whole dose curve; as a rule, active = well fitted curve in the direction sought with a large enough effect in the repeat runs; inconclusive = weak or mixed curves; inactive = no such curve, though single readings can be large; an effect the other way counts as inactive or inconclusive.
# Legend:
# [1] = qHTS assay to test for compound auto fluorescence at 535 nm (green) in HEK293 cells (AID 720680); note: potency is the fitted concentration of half-maximal effect
# [2] = qHTS assay to test for compound auto fluorescence at 460 nm (blue) in HEK293 cell free culture (AID 720681)
# Outline: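 Test compounds were pinned into cell-free culture medium (DMEM with 10% FBS) and fluorescence was read directly at Ex/Em 405/460 nm. Signals were expressed as fluorescence equivalents of triamterene, with DMSO vehicle as control.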
# [3] = qHTS assay to test for compound auto fluorescence at 535 nm (green) in HEK293 cell free culture (AID 720682); note: potency is the fitted concentration of half-maximal effect
# Outline: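 Using fluorescein as calibrant, autofluorescence was quantified at 485/535 nm in cell-free DMEM containing 10% FBS after pintool addition of compound or vehicle.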
# [4] = qHTS assay to test for compound auto fluorescence at 590 nm (red) in HEK293 cell free culture (AID 720683)
# Outline: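 Tox21 10K library compounds were pinned into cell-free DMEM with 10% FBS and fluorescence was read at excitation 540 nm. Activity is expressed as Rose Bengal sodium equivalency.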
# [5] = qHTS assay to test for compound auto fluorescence at 590 nm (red) in HepG2 cell free culture (AID 720684)
# Outline: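 Measured in medium alone (MEM containing 10% FBS) following pintool addition of compound; emission at 590 nm with 540 nm excitation, referenced to Rose Bengal sodium.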
# [6] = qHTS assay to test for compound auto fluorescence at 460 nm (blue) in HepG2 cell free culture (AID 720685)
# Outline: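 Compound (23 nL) or DMSO pinned into cell-free MEM with 10% FBS; blue fluorescence read at 405/460 nm excitation/emission, expressed as auto-fluorescence equivalency to triamterene.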
# [7] = qHTS assay to test for compound auto fluorescence at 535 nm (green) in HepG2 cell free culture (AID 720686); note: potency is the fitted concentration of half-maximal effect
# [8] = qHTS assay to test for compound auto fluorescence at 460 nm (blue) in HepG2 cells (AID 720687)
# Outline: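 Cells (2,000/well in MEM with 10% FBS) attached overnight at 37 C, then were exposed to compound or DMSO for 1 hr at 37 C, 5% CO2. Fluorescence read at Ex/Em 405/460 nm, expressed as triamterene-equivalent signal.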
# [9] = target: Glucocorticoid receptor (Homo sapiens) (UniProt P04150); experiment: qHTS assay to identify small molecule agonists of the glucocorticoid receptor (GR) signaling pathway (AID 720691; active = well fitted activation curve with a large enough effect in the signal ratio in the repeat runs, not every such curve was filed as active; the % refers to the signal ratio)
# Chain of Glucocorticoid receptor (Homo sapiens) (P04150 whole entry, looked up): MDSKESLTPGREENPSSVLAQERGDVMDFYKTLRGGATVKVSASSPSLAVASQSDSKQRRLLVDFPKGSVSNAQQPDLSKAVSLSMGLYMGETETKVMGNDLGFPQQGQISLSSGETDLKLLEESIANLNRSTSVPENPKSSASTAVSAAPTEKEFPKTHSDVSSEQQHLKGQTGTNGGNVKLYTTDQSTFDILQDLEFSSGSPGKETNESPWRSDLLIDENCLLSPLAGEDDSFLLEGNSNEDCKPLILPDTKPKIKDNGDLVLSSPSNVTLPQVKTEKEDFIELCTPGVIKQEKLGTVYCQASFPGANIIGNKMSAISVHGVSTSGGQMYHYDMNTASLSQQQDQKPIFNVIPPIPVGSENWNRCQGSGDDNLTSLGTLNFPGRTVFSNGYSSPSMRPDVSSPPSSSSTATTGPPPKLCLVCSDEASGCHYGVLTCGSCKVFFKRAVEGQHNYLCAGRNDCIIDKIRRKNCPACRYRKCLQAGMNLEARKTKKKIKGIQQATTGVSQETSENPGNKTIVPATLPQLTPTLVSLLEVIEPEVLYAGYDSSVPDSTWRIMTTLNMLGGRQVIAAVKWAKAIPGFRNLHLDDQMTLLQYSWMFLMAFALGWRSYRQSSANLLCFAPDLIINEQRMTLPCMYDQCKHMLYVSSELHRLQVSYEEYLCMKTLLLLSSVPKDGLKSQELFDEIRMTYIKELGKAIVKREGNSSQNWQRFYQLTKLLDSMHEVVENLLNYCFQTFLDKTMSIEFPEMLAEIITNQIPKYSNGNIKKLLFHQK
# Outline: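 Fluorescence intensity from LiveBLAzer B/G FRET substrate (2 h, room temperature) reports beta-lactamase expression driven by the glucocorticoid response element in GR-bla HeLa cells after 18 h compound exposure at 37 C.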
# [10] = qHTS assay for identifying genotoxic compounds that show differential cytotoxicity against isogenic chicken DT40 cell lines with known DNA damage response pathways - Rev3 mutant cell line (AID 743014); note: nearly all actives have a fitted effect of over 55% in size; note: potency is the fitted concentration of half-maximal effect
# [11] = qHTS assay for identifying genotoxic compounds that show differential cytotoxicity against isogenic chicken DT40 cell lines with known DNA damage response pathways - Rad54/Ku70 mutant cell line (AID 743015); note: nearly all actives have a fitted effect of over 60% in size; note: potency is the fitted concentration of half-maximal effect
# [12] = qHTS assay to identify small molecule antagonists of the androgen receptor (AR) signaling pathway - cell viability counter screen (AID 743033; note: nearly all actives have a fitted effect of over 45% in size; note: potency is the fitted concentration of half-maximal effect)
# [13] = qHTS assay to identify small molecule antagonists of the androgen receptor (AR) signaling pathway using the MDA cell line - cell viability counter screen (AID 743041; note: nearly all actives have a fitted effect of over 45% in size)
# Outline: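 Viability counter screen run alongside the AR antagonist reporter: cells seeded 5 h before compound, R1881 added, 16 h incubation at 37C without CO2, fluorescent CellTiter-Fluor signal quantified.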
# [14] = target: Glucocorticoid receptor (Homo sapiens) (UniProt P04150); experiment: qHTS assay to identify small molecule antagonists of the glucocorticoid receptor (GR) signaling pathway (AID 720692; active = well fitted inhibition curve with a large enough effect in the signal ratio in the repeat runs, not every such curve was filed as active; the % refers to the signal ratio)
# Outline: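 HeLa GR-bla cells; cmpd + dex 5 nM final, 18 h 37 C; LiveBLAzer B/G FRET substrate 2 h RT; fluorescence intensity read. Antagonist mode, qHTS.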
# [15] = qHTS assay to identify small molecule antagonists of the glucocorticoid receptor (GR) signaling pathway - cell viability counter screen (AID 720693); note: nearly all actives have a fitted effect of over 55% in size
# [16] = qHTS assay for identifying genotoxic compounds that show differential cytotoxicity against isogenic chicken DT40 cell lines with known DNA damage response pathways - wild type cell line (AID 743012); note: nearly all actives have a fitted effect of over 60% in size; note: potency is the fitted concentration of half-maximal effect
# Outline: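 Wild type DT40, 300 cells/well, ~0.5 h settle at 37 C/5% CO2; compounds in DMSO added by pintool; 40 h at 37 C/5% CO2; CellTiter-Glo, 30 min RT; luminescence.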
# [17] = target: Androgen receptor (Homo sapiens) (UniProt P10275); experiment: qHTS assay to identify small molecule antagonists of the androgen receptor (AR) signaling pathway (AID 743035; active = well fitted inhibition curve with a large enough effect in the signal ratio in the repeat runs, not every such curve was filed as active; the % refers to the signal ratio; note: potency is the fitted concentration of half-maximal effect)
# Chain of Androgen receptor (Homo sapiens) (P10275 whole entry, looked up): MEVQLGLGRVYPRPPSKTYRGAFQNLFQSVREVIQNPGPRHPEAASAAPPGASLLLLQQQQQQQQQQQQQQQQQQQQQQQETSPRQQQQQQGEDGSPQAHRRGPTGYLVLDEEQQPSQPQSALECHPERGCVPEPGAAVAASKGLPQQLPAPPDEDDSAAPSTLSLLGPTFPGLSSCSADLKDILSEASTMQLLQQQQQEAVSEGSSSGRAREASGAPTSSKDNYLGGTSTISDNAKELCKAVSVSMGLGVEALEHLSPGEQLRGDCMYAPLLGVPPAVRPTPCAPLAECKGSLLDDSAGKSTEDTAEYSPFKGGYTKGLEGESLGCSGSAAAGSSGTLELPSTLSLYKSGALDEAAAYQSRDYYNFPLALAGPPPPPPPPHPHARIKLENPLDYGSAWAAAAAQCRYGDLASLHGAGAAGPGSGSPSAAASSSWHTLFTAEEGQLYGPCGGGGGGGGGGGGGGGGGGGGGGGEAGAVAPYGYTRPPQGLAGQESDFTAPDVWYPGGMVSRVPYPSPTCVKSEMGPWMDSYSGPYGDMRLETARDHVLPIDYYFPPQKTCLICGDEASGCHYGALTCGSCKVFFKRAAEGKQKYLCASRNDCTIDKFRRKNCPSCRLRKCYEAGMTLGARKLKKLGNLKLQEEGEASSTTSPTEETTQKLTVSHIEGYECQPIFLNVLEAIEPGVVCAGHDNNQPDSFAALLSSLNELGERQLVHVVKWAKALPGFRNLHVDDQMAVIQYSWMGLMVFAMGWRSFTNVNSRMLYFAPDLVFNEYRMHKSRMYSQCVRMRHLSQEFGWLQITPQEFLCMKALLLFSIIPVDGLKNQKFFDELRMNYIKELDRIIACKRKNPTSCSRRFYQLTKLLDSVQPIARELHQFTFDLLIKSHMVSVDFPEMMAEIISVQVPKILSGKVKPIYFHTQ
# Outline: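 Fluorescence from a beta-lactamase FRET substrate (LiveBLAzer B/G, 2 h, room temperature) measured inhibition of R1881-stimulated signaling in GeneBLAzer AR-UAS-bla HEK293 cells exposed to compound for 16 h at 37C.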
# [18] = target: Androgen receptor (Homo sapiens) (UniProt P10275); experiment: qHTS assay to identify small molecule agonists of the androgen receptor (AR) signaling pathway using the MDA cell line (AID 743040; note: nearly all actives have a fitted effect of over 20% in size)
# Outline: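 Luminescence from ONE-Glo, read after 30 min at room temperature, reflects MMTV-driven luciferase in MDA-kb2 cells (AR- and GR-responsive). Treatment lasted 16 h at 37C, 0% CO2.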
# [19] = target: Androgen receptor (Homo sapiens) (UniProt P10275); experiment: qHTS assay to identify small molecule antagonists of the androgen receptor (AR) signaling pathway using the MDA cell line (AID 743042; note: nearly all actives have a fitted effect of over 55% in size)
# Outline: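 MDA-kb2 cells (human breast carcinoma, stably carrying an MMTV-luciferase reporter responsive to AR and GR) were plated at 3,000 cells/well and preincubated 5 hr at 37C, then given compound plus R1881 agonist for 16 h. ONE-Glo luminescence was read.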
# [20] = target: Androgen receptor (Homo sapiens) (UniProt P10275); experiment: qHTS assay to identify small molecule agonists of the androgen receptor (AR) signaling pathway (AID 743036; active = well fitted activation curve with a large enough effect in the signal ratio in the repeat runs, with a control signal flat, not every such curve was filed as active; the % refers to the signal ratio)
# Outline: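 In this Tox21 qHTS, 2,000 HEK293 AR-bla cells per well were incubated with compounds for 16 h at 37C and 5% CO2. Fluorescence intensity was recorded 2 h after adding LiveBLAzer B/G FRET substrate at room temperature.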
# Tags give direction and shape of the fitted curve or compound fluorescence and quenching.
structure (smiles),measurement,setting,value
Cc1ccc(C(=O)c2cc(O)c(O)c([N+](=O)[O-])c2)cc1,Potency,[1],inactive
same,outcome,[2],inactive
same,Potency,[3],inactive
same,Potency,[4],inactive
same,Potency,[5],inactive
same,outcome,[6],inactive
same,Potency,[7],inactive
same,outcome,[8],inactive
same,Potency,[9],inactive
same,Potency,[10],inactive and 68.6 µM (active)
same,Potency,[11],48.6 µM (active)
same,Potency,[12],inactive
same,Potency,[13],inactive
OC[C@H]1O[C@@H]2O[C@H]3[C@H](O)[C@@H](O)[C@@H](O[C@H]4[C@H](O)[C@@H](O)[C@@H](O[C@H]5[C@H](O)[C@@H](O)[C@@H](O[C@H]6[C@H](O)[C@@H](O)[C@@H](O[C@H]7[C@H](O)[C@@H](O)[C@@H](O[C@H]8[C@H](O)[C@@H](O)[C@@H](O[C@H]1[C@H](O)[C@H]2O)O[C@@H]8CO)O[C@@H]7CO)O[C@@H]6CO)O[C@@H]5CO)O[C@@H]4CO)O[C@@H]3CO,Potency,[1],inactive
same,outcome,[2],inactive
same,Potency,[3],inactive
same,Potency,[4],inactive
same,outcome,[6],inactive
same,Potency,[7],inactive
same,outcome,[8],inactive
same,Potency,[9],inactive
same,Potency,[14],inactive
same,Potency,[15],inactive
same,Potency,[16],inactive
same,Potency,[10],inactive
same,Potency,[11],inactive
same,Potency,[12],inactive
same,Potency,[13],inactive
CN1C(C(=O)Nc2ccccn2)=C(O)c2ccccc2S1(=O)=O,Potency,[1],inactive
same,outcome,[2],inactive
same,Potency,[3],inactive
same,Potency,[4],inactive
same,Potency,[5],inactive
same,outcome,[6],inactive
same,Potency,[7],inactive
same,outcome,[8],inactive
same,Potency,[9],inactive
same,Potency,[10],inactive
same,Potency,[11],inactive
same,Potency,[12],inactive
same,Potency,[13],inactive
Cc1cc2nc3c(=O)[nH]c(=O)nc-3n(C[C@H](O)[C@H](O)[C@H](O)CO)c2cc1C,Potency,[1],35.5 µM [fluorescent] (active) [middle of 4 runs]
same,outcome,[2],inactive
same,Potency,[3],31.6 µM [fluorescent] (active) [middle of 4 runs]
same,Potency,[4],inactive
same,Potency,[5],inactive
same,outcome,[6],inactive
same,Potency,[7],17.8 µM [fluorescent] (active) and 39.8 µM [fluorescent] (active) and 35.5 µM [fluorescent] (active)
same,outcome,[8],inactive
same,Potency,[9],inactive
same,Potency,[10],inactive
same,Potency,[11],18.8 µM (active) and inactive
same,Potency,[12],inactive
c1cc(N(CC2CO2)CC2CO2)ccc1OCC1CO1 (stereo not drawn),Potency,[1],inactive
same,outcome,[2],inactive
same,Potency,[3],inactive
same,Potency,[4],inactive
same,outcome,[6],inactive
same,Potency,[7],inactive
same,outcome,[8],inactive
same,Potency,[16],687 nM (active) and 306 nM (active)
same,Potency,[10],10.9 nM (active) and 12.2 nM (active)
same,Potency,[11],770 nM (active) and 273 nM (active)
same,Potency,[12],inactive
same,Potency,[13],inactive
CN(C)c1nc(N(C)C)nc(N(C)C)n1,"fluorescence, % of fluorescein",[1],0.0818% [at 18.6 µM] (inactive) and -0.032% [at 3.72 µM] (inactive)
same,"fluorescence, % of fluorescent control",[2],0.0543% [at 18.6 µM] (inactive) and 0.0026% [at 3.72 µM] (inactive)
same,"fluorescence, % of fluorescent control",[4],-0.0465% [at 18.6 µM] (inactive) and -0.254% [at 3.72 µM] (inactive)
same,"fluorescence, % of Rose Bengal",[5],0.0258% [at 18.6 µM] (inactive) and 0.364% [at 3.72 µM] (inactive)
same,"fluorescence, % of fluorescent control",[6],0.0368% [at 18.6 µM] (inactive) and -0.0793% [at 3.72 µM] (inactive)
same,"fluorescence, % of fluorescein control",[7],-0.0261% [at 18.6 µM] (inactive) and -0.0181% [at 3.72 µM] (inactive)
same,"fluorescence, % of fluorescent control",[8],0.0942% [at 18.6 µM] (inactive) and -0.004% [at 3.72 µM] (inactive)
same,Potency,[9],inactive
same,Potency,[14],inactive
same,Potency,[15],inactive
same,Potency,[16],inactive
same,Potency,[10],inactive
same,"activity change, negative = cytotoxicity",[11],0.358% [at 8.55 µM] (inactive)
same,Potency,[12],inactive
same,Potency,[13],inactive
CCCCCCCCCC(=O)OC,Potency,[1],inactive
same,outcome,[2],inactive
same,Potency,[3],inactive
same,Potency,[4],inactive
same,outcome,[6],inactive
same,Potency,[7],inactive
same,outcome,[8],inactive
same,Potency,[10],inactive
same,Potency,[11],inactive
same,Potency,[12],inactive
same,Potency,[13],inactive
COc1cc([C@@H]2c3cc4c(cc3[C@H](O)[C@H]3COC(=O)[C@H]23)OCO4)cc(OC)c1OC,Potency,[1],inactive
same,outcome,[2],inactive
same,Potency,[3],inactive
same,Potency,[4],inactive
same,outcome,[6],inactive
same,Potency,[7],inactive
same,outcome,[8],inactive
same,Potency,[9],inactive
same,Potency,[16],26.6 nM (active) and 24.3 nM (active)
same,Potency,[10],29.8 nM (active) and 19.3 nM (active)
same,Potency,[11],29.8 nM (active) and 21.7 nM (active)
same,Potency,[12],inactive
same,Potency,[17],0.0379 µM (active)
same,Potency,[18],inactive
same,Potency,[13],inactive
same,Potency,[19],inactive
O=C(OCc1ccccc1)c1ccccc1O,Potency,[1],inactive
same,outcome,[2],inactive
same,Potency,[3],inactive
same,Potency,[4],inactive
same,outcome,[6],inactive
same,Potency,[7],inactive
same,outcome,[8],inactive
same,Potency,[9],inactive
same,Potency,[14],inactive
same,Potency,[12],inactive
same,Potency,[13],inactive
Cc1ncc[nH]1,Potency,[1],inactive
same,outcome,[2],inactive
same,Potency,[3],inactive
same,Potency,[4],inactive
same,outcome,[6],inactive
same,Potency,[7],inactive
same,outcome,[8],inactive
same,Potency,[9],inactive
same,Potency,[14],inactive
same,Potency,[16],inactive
same,Potency,[10],inactive
same,Potency,[11],inactive
same,Potency,[12],inactive
same,Potency,[13],inactive
CCCCc1oc2ccccc2c1C(=O)c1cc(I)c(OCCN(CC)CC)c(I)c1,Potency,[1],inactive
same,outcome,[2],inactive
same,Potency,[3],inactive
same,Potency,[4],inactive
same,outcome,[6],inactive
same,Potency,[7],inactive
same,outcome,[8],inactive
same,Potency,[12],inactive and 34.9 µM (active)
same,Potency,[13],inactive
Nc1ncnc2nc[nH]c12,Potency,[1],inactive
same,outcome,[2],inactive
same,Potency,[3],inactive
same,Potency,[4],inactive
same,outcome,[6],inactive
same,Potency,[7],inactive
same,outcome,[8],inactive
same,Potency,[9],inactive
same,Potency,[10],inactive
same,Potency,[11],inactive
same,Potency,[12],inactive
same,Potency,[13],inactive
CCC(C)(O)CCCC(C)C (stereo not drawn),Potency,[1],inactive
same,outcome,[2],inactive
same,Potency,[3],inactive
same,Potency,[4],inactive
same,outcome,[6],inactive
same,Potency,[7],inactive
same,outcome,[8],inactive
same,Potency,[9],inactive
same,Potency,[15],inactive
same,Potency,[16],inactive
same,Potency,[10],inactive
same,Potency,[11],inactive
same,Potency,[12],inactive
same,Potency,[13],inactive
Cc1cccc(C(=O)O)c1,Potency,[1],inactive
same,outcome,[2],inactive
same,Potency,[3],inactive
same,Potency,[4],inactive
same,outcome,[6],inactive
same,Potency,[7],inactive
same,outcome,[8],inactive
same,Potency,[16],inactive
same,Potency,[10],inactive
same,Potency,[11],inactive
same,Potency,[12],inactive
same,Potency,[17],inactive
same,outcome,[20],inactive
same,Potency,[18],inactive
same,Potency,[13],inactive
same,Potency,[19],inactive
